{"source": "PubChem BioAssay (NCI)", "note": "This is part of a sample that, as a whole, favours compounds with a hit. Of some 79,000 tested, about 15% had one in any assay. The source made the active and inactive calls. No stated cut-off is given here; in the data, active means growth inhibition above about 70%; inactive means the rest."}
{"assay": "NCI Yeast Anticancer Drug Screen. Data for the rad50 strain (AID 155);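 further: 0% = growth of vehicle-only cultures of the same strain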", "settings": "S. cerevisiae rad50 strain growth inhibition; at 50.0 µM; active compounds read high", "method": "Growth inhibition of yeast strains with defined genetic alterations is measured as a screen for potential anti-cancer activity. Selected strains with alterations in DNA damage repair or cell cycle control were exposed to compounds and growth inhibition was measured relative to vehicle treated controls. The strain used in this assay is rad50"}
{"smiles": "N=Cc1ccccc1O", "growth inhibition": "-3.3% (inactive)"}
{"smiles": "CCOC(=O)/C=C/C=C(\\OCC)C1CCC2C3CC=C4CC(OC(C)=O)CCC4(C)C3CCC12C", "note": "(stereo not given)", "growth inhibition": "-4% (inactive)"}
{"smiles": "C[N+](C)(CC(=O)Nc1cc(C(F)(F)F)cc(C(F)(F)F)c1)CC(=O)Nc1ccc(Cl)c(C(F)(F)F)c1", "growth inhibition": "99.5% (active)"}
{"smiles": "CCOC(=O)CCC(=O)OCC", "growth inhibition": "21.6% (inactive)"}
{"smiles": "CC(=O)NC1=NCC(CSc2nc3ccccc3s2)S1", "note": "(stereo not given)", "growth inhibition": "-8.45% (inactive)"}
{"smiles": "O=C(NCCO)Nc1ccccc1F", "growth inhibition": "10.2% (inactive)"}
{"smiles": "O=C1NCC2(CCN(Cc3ccccc3)CC2)N1c1ccccc1", "growth inhibition": "7.6% (inactive)"}
{"smiles": "CCC1=C/C(=N/O)C(C)=CC1(C)C(Cl)(Cl)Cl", "note": "(stereo not given)", "growth inhibition": "25.7% (inactive)"}
{"smiles": "C/C=C/C(=O)N1C(=O)OC[C@@H]1c1ccccc1", "growth inhibition": "37.4% (inactive)"}
{"smiles": "CC12CCCC3(CC(=O)C(C)(C)C3C(=O)C1)C2", "note": "(stereo not given)", "growth inhibition": "-13.9% (inactive)"}
{"smiles": "CCC(=O)N(C)[C@@H]1Oc2ccc(O)cc2[C@]1(C)c1cc(O)ccc1O", "growth inhibition": "0.35% (inactive)"}
{"smiles": "COc1ccc(C2(C3NCCC4=C3CCCC4)CC2)cc1", "note": "(stereo not given)", "growth inhibition": "11.9% (inactive)"}
{"smiles": "OCC=C1CCCCCC1", "growth inhibition": "4.9% (inactive)"}
{"smiles": "O=C1c2ccccc2C(=O)c2c1ccc1c2N=C(c2ccc(Br)cc2)CC(c2cccc3ccccc23)N1", "note": "(stereo not given)", "growth inhibition": "-22.1% (inactive)"}
{"smiles": "Cc1ccc(NC(=O)c2ccc(C)c(N)c2)c(C)c1", "growth inhibition": "-16.2% (inactive)"}
{"smiles": "CC(CO)N1CCCCCC1", "note": "(stereo not given)", "growth inhibition": "-20.4% (inactive)"}
{"smiles": "OC(c1ccccc1)C(Cl)c1ccccc1", "note": "(stereo not given)", "growth inhibition": "1% (inactive)"}
{"smiles": "CC1CC(=O)NC(=O)C1", "growth inhibition": "-7.25% (inactive)"}
{"smiles": "COc1ccc2ccccc2c1Br", "growth inhibition": "-11.3% (inactive)"}
{"smiles": "O=S(=O)(CCS(=O)(=O)c1ccccc1)c1ccccc1", "growth inhibition": "-11.4% (inactive)"}
{"smiles": "O=C1O/C(=C(\\Br)c2ccccc2)c2ccccc21", "growth inhibition": "52.9% (inactive)"}
{"smiles": "CCOC(=O)N1C=Cc2c(c3ccccc3n2C)N1C(=O)OCC", "growth inhibition": "3.85% (inactive)"}
{"smiles": "c1ccc(N=NC(N=Nc2ccccc2)=P(c2ccccc2)(c2ccccc2)c2ccccc2)cc1", "growth inhibition": "56.4% (inactive)"}
{"smiles": "CCOC(=O)/C=C/SCCC(=O)OC", "growth inhibition": "37.3% (inactive)"}
{"smiles": "Cc1ccccc1C(=O)OCC(=O)c1ccc(-c2ccccc2)cc1", "growth inhibition": "-17.6% (inactive)"}
{"smiles": "O=c1[nH]nc(Cc2ccccc2)n1/N=C/c1cccnc1", "growth inhibition": "28.8% (inactive)"}
{"smiles": "Nc1nc(Cl)c2ncn(C3OC(CO)C(O)C3O)c2n1", "note": "(stereo not given)", "growth inhibition": "-8.1% (inactive)"}
{"smiles": "CC(=O)OC(C)(C#N)C(C)(C#N)OC(C)=O", "note": "(stereo not given)", "growth inhibition": "-13.3% (inactive)"}
{"smiles": "Cc1cc(N=Nc2ccc(N=Nc3ccc(S(=O)(=O)O)cc3)cc2)cc(C(=O)O)c1O", "growth inhibition": "12% (inactive)"}
{"smiles": "O=c1[nH]cnc2c1ncn2CCCCc1ccccc1", "growth inhibition": "8.4% (inactive)"}
{"smiles": "CNC1C(CO)OC(OC)C1O", "note": "(stereo not given)", "growth inhibition": "10.8% (inactive)"}
{"smiles": "COC(=O)CCC(=O)Nc1ccccc1C(F)(F)F", "growth inhibition": "-8.55% (inactive)"}
{"smiles": "CSc1ccc(NC(=O)Nc2cccc(F)c2)cc1", "growth inhibition": "-2.15% (inactive)"}
{"smiles": "Clc1ccc2c(c1)nnn1nccc21", "growth inhibition": "16.4% (inactive)"}
{"smiles": "COC(=O)/C=C(/C(=O)OC)C1(C)c2cc(C(=O)OC)c(C(=O)OC)c(N)c2C(=N)N1c1ccccc1", "note": "(stereo not given)", "growth inhibition": "-3.75% (inactive)"}
{"smiles": "O=c1oc2ccccc2cc1S(=O)(=O)c1ccc(Cl)cc1", "growth inhibition": "-0.9% (inactive)"}
{"smiles": "O=C(NNC(=O)c1cccc(F)c1)c1cccc(F)c1", "growth inhibition": "-20.6% (inactive)"}
{"smiles": "NS(=O)(=O)c1ccc(N=Cc2ccccc2)cc1", "growth inhibition": "0.4% (inactive)"}
{"smiles": "N#CC(=S)N(C(=O)c1ccc(Cl)cc1)c1ccccc1Cl", "growth inhibition": "-1.4% (inactive)"}
{"smiles": "CC1CCCC2(CC[N+](C)(CCC[N+](C)(C)C)CC2)C1", "note": "(stereo not given)", "growth inhibition": "-9.5% (inactive)"}
